Of roughly 8,800 targets only a part is listed; those with a hit were picked by preference. About 0.5% of all pairs of compound and target were hits.
Legend:
Assay in all cases: log2 fold change, soluble protein after heating vs DMSO (PISA); higher = thermal stabilisation; K562 lysate, 10 uM; active = over 0.2 and 3.5 SD of the protein, either way, in both replicates (recomputed)
alvocidib = compound: CN1CC[C@H](c2c(O)cc(O)c3c(=O)cc(-c4ccccc4Cl)oc23)[C@H](O)C1 [alvocidib]
Summary of the method: (§1)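 Log-two fold change in thermal stability relative to solvent controls is reported from duplicates. For each sample, crude K562 extract from dounce-homogenised pellets in PBS pH 7.4 with 1 mM MgCl2, at 1 mg/mL protein, was treated with 10 μM compound for 30 min. Aliquots heated for 3 min across 48°C-58°C were pooled, brought to 0.5% NP-40 at 4°C and cleared at 21,000xg for 90 min. The supernatant was quantified by TMTpro 16plex LC-MS/MS with channel sums equalised.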

Tubastatin A = compound: CN1CCc2c(c3ccccc3n2Cc2ccc(C(=O)NO)cc2)C1 [Tubastatin A]
Summary of the method: as §1

[1] = compound: CNC(=O)C1=CC=CC=C1NC2=NC(=NC=C2Cl)NC3=C(C=C(C=C3)N4CCOCC4)OC
Summary of the method: as §1

defactinib = compound: CNC(=O)c1ccc(Nc2ncc(C(F)(F)F)c(NCc3nccnc3N(C)S(C)(=O)=O)n2)cc1 [defactinib]
Summary of the method: as §1

[2] = compound: CNc1nc(-c2ccc3c(N)n[nH]c3c2)cc(N2C[C@@H](C(=O)NC3CCCCC3)CC[C@H]2C)n1
Summary of the method: as §1

encorafenib = compound: COC(=O)N[C@@H](C)CNc1nccc(-c2cn(C(C)C)nc2-c2cc(Cl)cc(NS(C)(=O)=O)c2F)n1 [encorafenib]
Summary of the method: as §1

[3] = compound: COC(=O)[C@H](CCSC)NC(=O)C1=C(C=C(C=C1)NC[C@H](CS)N)C2=CC=CC=C2
Summary of the method: as §1

alisertib = compound: COc1cc(Nc2ncc3c(n2)-c2ccc(Cl)cc2C(c2c(F)cccc2OC)=NC3)ccc1C(=O)O [alisertib]
Summary of the method: as §1

[4] = compound: COc1cc2nc(-c3cc(F)ccc3O)nc(N[C@@H]3CNC[C@H]3C(C)(C)O)c2cc1OC
Summary of the method: as §1

gefitinib = compound: COc1cc2ncnc(Nc3ccc(F)c(Cl)c3)c2cc1OCCCN1CCOCC1 [gefitinib]
Summary of the method: as §1

lapatinib = compound: CS(=O)(=O)CCNCc1ccc(-c2ccc3ncnc(Nc4ccc(OCc5cccc(F)c5)c(Cl)c4)c3c2)o1 [lapatinib]
Summary of the method: as §1

pictilisib = compound: CS(=O)(=O)N1CCN(Cc2cc3nc(-c4cccc5[nH]ncc45)nc(N4CCOCC4)c3s2)CC1 [pictilisib]
Summary of the method: as §1

crizotinib = compound: C[C@@H](Oc1cc(-c2cnn(C3CCNCC3)c2)cnc1N)c1c(Cl)ccc(F)c1Cl [crizotinib]
Summary of the method: as §1

[5] = compound: C[C@H](C1=CC=C(C=C1)C(=O)NC2=C3C=CNC3=NC=C2)N
Summary of the method: as §1

duvelisib = compound: C[C@H](Nc1ncnc2nc[nH]c12)c1cc2cccc(Cl)c2c(=O)n1-c1ccccc1 [duvelisib]
Summary of the method: as §1

gandotinib = compound: Cc1cc(Nc2cc(CN3CCOCC3)c3nc(C)c(Cc4ccc(Cl)cc4F)n3n2)n[nH]1 [gandotinib]
Summary of the method: as §1

tozasertib = compound: Cc1cc(Nc2cc(N3CCN(C)CC3)nc(Sc3ccc(NC(=O)C4CC4)cc3)n2)n[nH]1 [tozasertib]
Summary of the method: as §1

doramapimod = compound: Cc1ccc(-n2nc(C(C)(C)C)cc2NC(=O)Nc2ccc(OCCN3CCOCC3)c3ccccc23)cc1 [doramapimod]
Summary of the method: as §1

bafetinib = compound: Cc1ccc(NC(=O)c2ccc(CN3CC[C@H](N(C)C)C3)c(C(F)(F)F)c2)cc1Nc1nccc(-c2cncnc2)n1 [bafetinib]
Summary of the method: as §1

[6] = compound: Cc1cccc(CC(=O)N2CCc3c2ccc(-c2cn(C)c4ncnc(N)c24)c3F)n1
Summary of the method: as §1

Measured: log2 fold change

ENO1, A0A2R8YEM5
active: [5] -0.469 | [6] 0.244
inactive: alvocidib -0.256 | Tubastatin A 0.104 | [1] 0.021 | defactinib 0.043 | [2] 0.002 | encorafenib 0.031 | [3] -0.035 | alisertib 0.006 | [4] -0.001 | gefitinib 0.035 | lapatinib -0.016 | pictilisib -0.037 | crizotinib 0.017 | duvelisib 0 | gandotinib 0.185 | tozasertib 0.001 | doramapimod -0.006 | bafetinib 0.036

GIGYF2 (UniProt Q6Y7W6)
Sequence of UniProt Q6Y7W6 (Q6Y7W6 whole entry, looked up): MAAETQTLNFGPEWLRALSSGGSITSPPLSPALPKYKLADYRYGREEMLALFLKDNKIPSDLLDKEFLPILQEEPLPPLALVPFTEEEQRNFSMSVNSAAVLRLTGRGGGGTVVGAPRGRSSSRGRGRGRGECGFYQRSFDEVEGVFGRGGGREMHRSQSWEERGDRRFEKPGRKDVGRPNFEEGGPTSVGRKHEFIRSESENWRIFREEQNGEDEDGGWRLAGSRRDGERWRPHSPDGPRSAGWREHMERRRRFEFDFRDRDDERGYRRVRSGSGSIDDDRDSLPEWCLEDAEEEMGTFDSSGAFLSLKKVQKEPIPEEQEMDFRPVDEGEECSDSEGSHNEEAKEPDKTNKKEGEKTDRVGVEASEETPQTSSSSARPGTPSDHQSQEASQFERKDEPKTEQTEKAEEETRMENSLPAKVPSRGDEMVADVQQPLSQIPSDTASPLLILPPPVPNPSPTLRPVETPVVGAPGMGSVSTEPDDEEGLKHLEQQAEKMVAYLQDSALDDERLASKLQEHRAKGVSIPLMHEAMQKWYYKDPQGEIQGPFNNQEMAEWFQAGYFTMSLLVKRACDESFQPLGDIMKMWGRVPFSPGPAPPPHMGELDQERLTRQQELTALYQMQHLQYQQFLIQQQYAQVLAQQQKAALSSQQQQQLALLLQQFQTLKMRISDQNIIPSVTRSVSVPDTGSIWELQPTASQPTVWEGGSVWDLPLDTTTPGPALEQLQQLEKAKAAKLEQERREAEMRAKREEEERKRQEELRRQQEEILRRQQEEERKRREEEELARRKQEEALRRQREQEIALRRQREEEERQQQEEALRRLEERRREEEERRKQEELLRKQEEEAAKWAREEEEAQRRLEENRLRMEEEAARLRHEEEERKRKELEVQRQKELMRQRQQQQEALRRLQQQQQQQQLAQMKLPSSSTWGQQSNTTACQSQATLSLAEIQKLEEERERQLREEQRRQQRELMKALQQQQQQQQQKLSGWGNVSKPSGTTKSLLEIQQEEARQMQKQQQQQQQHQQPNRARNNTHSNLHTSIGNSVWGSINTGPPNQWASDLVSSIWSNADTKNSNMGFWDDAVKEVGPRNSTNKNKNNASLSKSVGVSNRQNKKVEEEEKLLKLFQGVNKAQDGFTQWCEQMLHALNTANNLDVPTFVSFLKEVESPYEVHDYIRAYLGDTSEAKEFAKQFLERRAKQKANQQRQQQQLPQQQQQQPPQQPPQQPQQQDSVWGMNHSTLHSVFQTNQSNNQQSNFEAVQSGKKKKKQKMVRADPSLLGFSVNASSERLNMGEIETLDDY
inactive: alvocidib -0.028 | Tubastatin A -0.164 | [1] 0.052 | defactinib 0.017 | [2] 0.019 | encorafenib 0.092 | [3] -0.063 | alisertib 0.028 | [4] 0.013 | gefitinib 0.005 | lapatinib 0.013 | pictilisib 0.057 | crizotinib 0.024 | [5] 0.03 | duvelisib -0.033 | gandotinib 0.05 | tozasertib -0.006 | doramapimod -0.086 | bafetinib -0.043 | [6] -0.009

EIF2D (UniProt P41214)
inactive: alvocidib 0.017 | Tubastatin A -0.083 | [1] 0.003 | defactinib 0.033 | [2] -0.024 | encorafenib -0.014 | [3] 0.164 | alisertib 0.013 | [4] -0.018 | gefitinib -0.031 | lapatinib -0.002 | pictilisib -0.014 | crizotinib -0.067 | [5] 0.024 | duvelisib 0.022 | gandotinib -0.084 | tozasertib 0.029 | doramapimod 0.032 | bafetinib -0.063 | [6] -0.01

EMC7 (UniProt Q9NPA0)
Sequence of UniProt Q9NPA0 (Q9NPA0 whole entry, looked up): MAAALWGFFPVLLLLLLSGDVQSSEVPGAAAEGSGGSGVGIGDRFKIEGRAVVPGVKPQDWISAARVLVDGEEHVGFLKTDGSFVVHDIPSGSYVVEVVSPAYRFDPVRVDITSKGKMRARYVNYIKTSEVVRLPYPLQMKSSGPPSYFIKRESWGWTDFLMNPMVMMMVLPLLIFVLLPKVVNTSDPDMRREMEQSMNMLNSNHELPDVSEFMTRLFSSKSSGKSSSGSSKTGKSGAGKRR
active: [5] -0.353
inactive: alvocidib -0.146 | Tubastatin A 0.039 | [1] -0.037 | defactinib 0.02 | [2] -0.008 | encorafenib 0.026 | [3] -0.058 | alisertib 0.001 | [4] 0.017 | gefitinib -0.043 | lapatinib -0.03 | pictilisib 0.024 | crizotinib 0.012 | duvelisib -0.041 | gandotinib 0.077 | tozasertib 0.02 | doramapimod 0.011 | bafetinib -0.031 | [6] 0.174

FYN (UniProt P06241)
Sequence of UniProt P06241 (P06241 whole entry, looked up): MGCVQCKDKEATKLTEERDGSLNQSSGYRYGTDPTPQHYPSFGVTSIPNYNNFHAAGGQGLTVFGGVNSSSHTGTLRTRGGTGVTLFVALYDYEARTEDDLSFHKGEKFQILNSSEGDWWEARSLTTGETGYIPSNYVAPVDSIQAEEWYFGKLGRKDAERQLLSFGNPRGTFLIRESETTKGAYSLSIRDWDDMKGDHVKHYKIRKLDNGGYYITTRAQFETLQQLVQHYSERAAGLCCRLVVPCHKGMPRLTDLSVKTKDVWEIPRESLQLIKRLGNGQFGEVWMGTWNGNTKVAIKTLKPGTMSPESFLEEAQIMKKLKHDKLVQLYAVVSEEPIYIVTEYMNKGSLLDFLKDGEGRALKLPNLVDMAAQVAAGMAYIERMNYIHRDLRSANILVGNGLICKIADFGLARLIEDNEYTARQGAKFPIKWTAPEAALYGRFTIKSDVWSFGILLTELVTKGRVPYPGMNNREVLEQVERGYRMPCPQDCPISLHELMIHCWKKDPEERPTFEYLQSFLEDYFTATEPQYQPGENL
inactive: alvocidib -0.078 | Tubastatin A 0.03 | [1] -0.009 | defactinib 0.038 | [2] -0.069 | encorafenib 0.092 | [3] -0.121 | [4] 0.005 | lapatinib 0.007 | pictilisib -0.201 | crizotinib 0.12 | [5] -0.092 | duvelisib -0.019 | tozasertib 0.054 | doramapimod -0.04 | bafetinib 0.198 | [6] -0.057
active: gandotinib 0.422

GATAD2A isoform 3 (UniProt Q86YP4)
Sequence of UniProt Q86YP4 (Q86YP4 whole entry, looked up): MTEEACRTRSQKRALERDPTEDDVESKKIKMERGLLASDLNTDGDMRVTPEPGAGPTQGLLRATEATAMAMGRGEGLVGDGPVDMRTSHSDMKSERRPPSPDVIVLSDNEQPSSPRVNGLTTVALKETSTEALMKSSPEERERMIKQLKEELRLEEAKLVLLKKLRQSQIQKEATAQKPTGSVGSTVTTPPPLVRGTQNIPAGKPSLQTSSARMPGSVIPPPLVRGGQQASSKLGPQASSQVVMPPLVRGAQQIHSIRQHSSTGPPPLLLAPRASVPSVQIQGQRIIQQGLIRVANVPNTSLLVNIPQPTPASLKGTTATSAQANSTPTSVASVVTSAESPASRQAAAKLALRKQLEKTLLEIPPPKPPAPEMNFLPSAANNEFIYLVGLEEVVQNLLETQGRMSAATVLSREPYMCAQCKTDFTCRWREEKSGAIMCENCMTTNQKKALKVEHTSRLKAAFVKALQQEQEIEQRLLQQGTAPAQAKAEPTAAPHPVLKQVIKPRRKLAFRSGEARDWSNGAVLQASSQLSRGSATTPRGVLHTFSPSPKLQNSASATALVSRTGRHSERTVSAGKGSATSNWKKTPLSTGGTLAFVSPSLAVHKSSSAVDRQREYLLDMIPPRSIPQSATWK
inactive: alvocidib -0.028 | Tubastatin A -0.045 | [1] 0.015 | defactinib 0 | [2] 0.025 | encorafenib 0.005 | [3] 0.072 | alisertib 0.006 | [4] 0.01 | gefitinib -0.023 | lapatinib -0.012 | pictilisib -0.031 | crizotinib -0.011 | [5] -0.031 | duvelisib -0.037 | gandotinib 0.016 | tozasertib -0.009 | doramapimod 0.026 | bafetinib 0.001 | [6] 0.061

GAPDH (UniProt P04406)
Sequence of UniProt P04406 (P04406 whole entry, looked up): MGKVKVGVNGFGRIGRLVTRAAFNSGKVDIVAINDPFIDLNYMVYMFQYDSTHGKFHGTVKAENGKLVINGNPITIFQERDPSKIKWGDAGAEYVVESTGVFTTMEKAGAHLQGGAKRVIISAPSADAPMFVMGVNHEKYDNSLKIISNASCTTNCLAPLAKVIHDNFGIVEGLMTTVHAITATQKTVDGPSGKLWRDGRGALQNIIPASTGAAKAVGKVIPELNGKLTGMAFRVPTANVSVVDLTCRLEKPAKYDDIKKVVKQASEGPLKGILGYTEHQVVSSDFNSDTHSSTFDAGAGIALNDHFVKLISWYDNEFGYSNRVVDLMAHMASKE
inactive: alvocidib 0.01 | Tubastatin A 0.046 | [1] 0 | defactinib 0.012 | [2] 0.018 | encorafenib -0.045 | [3] -0.006 | alisertib -0.039 | [4] -0.001 | gefitinib -0.026 | lapatinib 0.005 | pictilisib -0.024 | crizotinib 0.066 | [5] 0.043 | duvelisib 0.003 | gandotinib -0.002 | tozasertib -0.005 | doramapimod -0.031 | bafetinib 0.055 | [6] -0.082

FAM76B (UniProt Q5HYJ3)
Sequence of UniProt Q5HYJ3 (Q5HYJ3 whole entry, looked up): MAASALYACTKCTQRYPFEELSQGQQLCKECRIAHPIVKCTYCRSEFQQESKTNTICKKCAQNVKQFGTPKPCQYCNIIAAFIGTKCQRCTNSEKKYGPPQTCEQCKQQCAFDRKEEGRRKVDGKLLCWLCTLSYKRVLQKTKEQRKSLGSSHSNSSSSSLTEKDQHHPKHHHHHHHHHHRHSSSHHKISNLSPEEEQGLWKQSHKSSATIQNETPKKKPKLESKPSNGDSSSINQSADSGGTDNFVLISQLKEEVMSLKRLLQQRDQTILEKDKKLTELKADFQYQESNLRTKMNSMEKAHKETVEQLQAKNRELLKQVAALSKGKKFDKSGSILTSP
active: [6] 0.269
inactive: alvocidib -0.019 | Tubastatin A 0.012 | [1] 0.068 | defactinib 0.076 | [2] -0.002 | encorafenib 0.013 | [3] -0.146 | alisertib -0.02 | [4] 0.016 | gefitinib -0.018 | lapatinib -0.049 | crizotinib 0.028 | [5] -0.19 | duvelisib -0.02 | gandotinib 0.023 | tozasertib -0.021 | doramapimod -0.016

FLT4 (UniProt P35916)
active: [1] -0.428
inactive: alvocidib -0.086 | Tubastatin A -0.001 | defactinib 0.004 | [2] -0.081 | encorafenib -0.129 | [3] 0.053 | [4] 0.031 | lapatinib -0.007 | pictilisib 0.057 | [5] -0.173 | duvelisib 0.026 | gandotinib 0.019 | tozasertib -0.056 | bafetinib -0.035 | [6] -0.041

EED, A0A5F9ZI63
inactive: alvocidib -0.007 | Tubastatin A -0.026 | [1] 0.039 | defactinib 0.003 | [2] 0.036 | encorafenib 0.004 | [3] 0.063 | alisertib -0.01 | [4] 0.013 | gefitinib -0.025 | lapatinib 0.047 | pictilisib -0.014 | crizotinib -0.001 | [5] -0.041 | duvelisib -0.006 | gandotinib 0.022 | tozasertib -0.01 | doramapimod 0.006 | bafetinib 0.033 | [6] 0.076

ETFRF1 (UniProt Q6IPR1)
Sequence of UniProt Q6IPR1 (Q6IPR1 whole entry, looked up): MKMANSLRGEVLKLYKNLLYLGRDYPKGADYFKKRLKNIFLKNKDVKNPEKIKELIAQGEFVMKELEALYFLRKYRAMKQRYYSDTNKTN
inactive: alvocidib 0.025 | Tubastatin A 0.032 | [1] -0.006 | defactinib -0.071 | [2] 0.021 | alisertib 0.003 | [4] -0.042 | gefitinib -0.009 | lapatinib 0.021 | pictilisib -0.01 | crizotinib -0.004 | [5] 0.112 | duvelisib -0.004 | gandotinib -0.087 | doramapimod -0.057 | bafetinib -0.039 | [6] -0.039

FKBP8 isoform 2 (UniProt Q14318)
Sequence of UniProt Q14318 (Q14318 whole entry, looked up): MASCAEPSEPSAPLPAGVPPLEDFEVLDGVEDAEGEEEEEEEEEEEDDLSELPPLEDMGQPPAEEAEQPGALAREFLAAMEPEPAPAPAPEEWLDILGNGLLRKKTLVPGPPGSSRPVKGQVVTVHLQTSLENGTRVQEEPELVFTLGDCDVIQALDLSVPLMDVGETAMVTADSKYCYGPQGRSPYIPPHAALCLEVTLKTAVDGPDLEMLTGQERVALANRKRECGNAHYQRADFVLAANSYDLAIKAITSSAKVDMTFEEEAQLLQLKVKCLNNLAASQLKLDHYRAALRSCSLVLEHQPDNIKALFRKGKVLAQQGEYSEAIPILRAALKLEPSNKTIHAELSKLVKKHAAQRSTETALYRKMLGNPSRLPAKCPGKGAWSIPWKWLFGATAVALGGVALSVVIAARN
inactive: alvocidib 0.004 | Tubastatin A -0.123 | [1] 0.02 | defactinib 0.024 | [2] -0.018 | encorafenib 0.009 | [3] 0.112 | alisertib 0.027 | [4] 0.001 | gefitinib 0.01 | lapatinib -0.041 | pictilisib -0.036 | crizotinib -0.12 | [5] -0.035 | duvelisib 0.044 | gandotinib -0.021 | tozasertib -0.024 | doramapimod 0.064 | bafetinib -0.07 | [6] 0.013

GABPB1 isoform 3 (UniProt Q06547)
Sequence of UniProt Q06547 (Q06547 whole entry, looked up): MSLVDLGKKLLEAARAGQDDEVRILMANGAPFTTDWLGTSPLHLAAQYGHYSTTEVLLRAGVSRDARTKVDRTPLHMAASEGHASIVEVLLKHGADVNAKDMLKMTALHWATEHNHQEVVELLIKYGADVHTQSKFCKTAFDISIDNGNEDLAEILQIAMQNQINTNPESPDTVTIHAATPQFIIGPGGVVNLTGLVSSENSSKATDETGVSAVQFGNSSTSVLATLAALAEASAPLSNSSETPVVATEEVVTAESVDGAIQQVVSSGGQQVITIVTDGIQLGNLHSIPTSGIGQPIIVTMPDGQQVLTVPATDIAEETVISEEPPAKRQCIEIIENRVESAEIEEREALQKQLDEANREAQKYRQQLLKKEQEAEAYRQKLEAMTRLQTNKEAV
inactive: alvocidib -0.013 | [1] -0.055 | defactinib -0.025 | [2] -0.039 | encorafenib -0.006 | [3] 0.099 | [4] 0.016 | lapatinib -0.057 | pictilisib -0.086 | crizotinib 0.001 | [5] -0.007 | duvelisib 0.068 | gandotinib 0 | tozasertib -0.001 | doramapimod -0.029 | bafetinib -0.149 | [6] 0.043
active: Tubastatin A -0.299

DYNC1I2 isoform 2 (UniProt Q13409)
Sequence of UniProt Q13409 (Q13409 whole entry, looked up): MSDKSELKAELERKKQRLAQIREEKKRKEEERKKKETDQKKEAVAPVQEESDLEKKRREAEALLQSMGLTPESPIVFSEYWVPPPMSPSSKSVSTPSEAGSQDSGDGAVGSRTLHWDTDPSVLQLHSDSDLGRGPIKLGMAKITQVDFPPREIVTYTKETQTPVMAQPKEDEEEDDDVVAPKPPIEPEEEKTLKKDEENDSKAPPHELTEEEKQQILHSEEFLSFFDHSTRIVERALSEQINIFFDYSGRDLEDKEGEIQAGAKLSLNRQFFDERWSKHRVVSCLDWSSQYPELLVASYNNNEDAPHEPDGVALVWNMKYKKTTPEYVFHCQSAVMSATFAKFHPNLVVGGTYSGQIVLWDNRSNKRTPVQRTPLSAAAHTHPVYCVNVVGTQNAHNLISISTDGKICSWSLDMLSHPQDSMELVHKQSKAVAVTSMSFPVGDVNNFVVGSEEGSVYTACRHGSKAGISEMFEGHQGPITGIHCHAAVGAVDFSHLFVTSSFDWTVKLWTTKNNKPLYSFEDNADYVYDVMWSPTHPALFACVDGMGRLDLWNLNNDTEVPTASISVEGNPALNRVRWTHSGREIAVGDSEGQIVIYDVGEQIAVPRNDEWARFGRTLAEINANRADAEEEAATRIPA
inactive: alvocidib 0.065 | Tubastatin A 0.002 | [1] -0.02 | defactinib 0.001 | [2] -0.039 | encorafenib 0.011 | [3] 0.056 | [4] 0.096 | lapatinib 0.029 | pictilisib 0.078 | crizotinib -0.031 | [5] 0.096 | duvelisib 0.015 | gandotinib -0.132 | tozasertib 0.001 | doramapimod -0.011 | bafetinib -0.041 | [6] -0.012

EP300 (UniProt Q09472)
inactive: alvocidib -0.098 | Tubastatin A 0.035 | [1] -0.026 | defactinib 0.066 | [2] 0.006 | encorafenib 0.031 | [3] 0.105 | alisertib -0.121 | [4] -0.056 | gefitinib -0.054 | lapatinib 0.062 | pictilisib -0.078 | crizotinib 0.047 | [5] -0.101 | duvelisib -0.037 | gandotinib -0.047 | tozasertib 0.065 | doramapimod -0.016 | bafetinib 0.044 | [6] 0.089

Reference: the supplement of paper PMC10849652
